# Measured values reported in PubChem BioAssay AID652057 (Broad Institute, 2013).
# Out of some 1,400 compounds screened, about 1,000 (71%) were called active. The set was probably picked from earlier hits. Not all results are given here. Measured potencies and affinities stand elsewhere. A number with no mark means an inactive call. How the calls were made is not given here.
# Assay: blockers of HIV-1 envelope-mediated cell-cell fusion – cherry-pick, dose response (AID 652057)
# Conditions: HeLa-JRFL Env/CEM21 cell fusion, luciferase; series mostly up to 35 µM; activity change, negative = inhibition: at the top concentration
row,SMILES,"activity change, negative = inhibition"
1,O=C(C[C@@H]1C[C@@H]2c3cc(NC(=O)Nc4ccccc4)ccc3O[C@@H]2[C@@H](CO)O1)NCc1ccccc1,12.8% [at 30 µM]
2,O=C(C[C@H]1C[C@H]2c3cc(NS(=O)(=O)c4ccc(F)cc4)ccc3O[C@H]2[C@@H](CO)O1)NCc1ccccc1F,27.6%
3,O=C(C[C@@H]1C[C@H]2c3cc(NC(=O)Nc4ccc(F)cc4)ccc3O[C@H]2[C@H](CO)O1)NCC1CC1,38.6%
4,CN(C)C(=O)C[C@@H]1C[C@@H]2c3cc(NS(=O)(=O)c4ccc(F)cc4)ccc3O[C@@H]2[C@@H](CO)O1,28%
5,O=C(C[C@H]1C[C@@H]2c3cc(NC(=O)Nc4ccc(F)cc4)ccc3O[C@@H]2[C@@H](CO)O1)NCC1CC1,-7.22%
6,O=C(C[C@@H]1C[C@@H]2c3cc(NS(=O)(=O)c4ccc(F)cc4)ccc3O[C@@H]2[C@H](CO)O1)NCc1ccccc1F,-1.08%
7,Cc1cc(C(=O)N2CCC(C(=O)O)CC2)c(C(F)(F)F)o1,-13.1%
8,CCc1nnc(NC(=O)[C@@H](NC(=O)c2cccc(S(=O)(=O)N(CC)CC)c2)C(C)C)s1,-4.25%
9,Cc1cc(Nc2cccc(C(F)(F)F)c2)cc(=O)n1-c1cccc(C(F)(F)F)c1,-4.17%
10,CCN(CC)S(=O)(=O)c1cccc(NC(=O)c2ccc(-n3nc(C)cc3C)cc2)c1,-21.6%
11,O=C(Nc1cccc(C(F)(F)F)c1)c1ccc(Cn2cc(Br)cn2)o1,-20.7%
12,O=C(C[C@H]1C[C@H]2c3cc(NC(=O)C4CCC4)ccc3O[C@H]2[C@@H](CO)O1)NCc1ccc2c(c1)OCO2,7.29% [at 30 µM]
13,O=C(NCc1cccc(F)c1)[C@@H]1[C@@H](CO)[C@@H]2Cn3c(ccc(-c4cccnc4)c3=O)[C@H]1N2CC1CC1,5.3%
14,CN(C)CCCNC(=O)[C@H]1[C@H](CO)[C@H]2Cn3c(ccc(C4=CCCC4)c3=O)[C@H]2N1CCC(F)(F)F,23.1%
15,Cc1cc(C)c(CN2CCN(C(=O)Cn3ccc(NC(=O)OCc4ccccc4)nc3=O)CC2)c(C)c1,-21.1%
16,CCCNC(=O)C[C@@H]1C[C@@H]2c3cc(NC(=O)CN(C)C)ccc3O[C@@H]2[C@H](CO)O1,1.88%
17,C[C@H](CO)N1C[C@H](C)[C@H](CN(C)C(=O)Nc2ccccc2)Oc2c(NS(=O)(=O)c3ccc(F)cc3)cccc2C1=O,77.5% [at 8 µM]
18,Cc1nn(C)c(C)c1CN(C)S(=O)(=O)c1ccc2ccccc2c1,-19.4%
19,O=C(C[C@H]1C[C@H]2c3cc(NC(=O)NC4CCCC4)ccc3O[C@H]2[C@@H](CO)O1)NC1CCCCC1,4.98% [at 30 µM]
20,COc1ccccc1S(=O)(=O)n1cc(Cc2ccccc2)c(N)n1,0.466%

row,SMILES,"activity change, negative = inhibition"
1,COc1ccc(S(=O)(=O)N[C@@H]2CC[C@@H](CC(=O)NCCc3ccncc3)O[C@@H]2CO)cc1,-7.73%
2,O=C(NCC[C@@H]1CC[C@@H](NS(=O)(=O)c2ccccc2F)[C@@H](CO)O1)c1ccc(F)cc1,23.2%
3,CC1CN(S(=O)(=O)c2cc(C(=O)NCCC3=CCCCC3)ccc2Cl)CC(C)O1 (stereo not given),-19.3% [at 16 µM]
4,O=C(Nc1ccc(F)cc1)Nc1ccc2c(c1)[C@H]1C[C@@H](CC(=O)N3CCCCC3)O[C@H](CO)[C@H]1O2,23.7%
5,CO[C@@H]1CN(C)C(=O)c2cc(NC(=O)Nc3ccc(Cl)cc3)ccc2OC[C@H](C)N(C)C[C@H]1C,-23%
6,CCOc1ccccc1C(=O)NCC(=O)NNC(=O)CN(C)S(=O)(=O)c1ccc(Cl)cc1,-16.5%
7,COc1cccc(S(=O)(=O)N[C@H]2CC[C@H](CC(=O)NCc3ccncc3)O[C@@H]2CO)c1,2.5%
8,CCOC(=O)CN1CCCc2nc(C)c(C)cc21,8.7%
9,C[C@@H]1CN([C@@H](C)CO)S(=O)(=O)c2ccc(-c3ccccc3)cc2O[C@H]1CN(C)S(C)(=O)=O,-12.1%
10,CO[C@H]1CN(C)C(=O)c2cc(NC(=O)c3ccc(F)cc3)ccc2OC[C@H](C)N(C(=O)CN(C)C)C[C@@H]1C,16.8%
11,CC(CCc1ccco1)NC(=O)CCc1nnc2ccc(NCc3ccccc3Cl)nn12 (stereo not given),19.2%
12,C[C@@H]1CN([C@@H](C)CO)C(=O)Cc2cc(NC(=O)NC3CCCCC3)ccc2O[C@@H]1CN(C)S(=O)(=O)c1ccc(Cl)cc1,17.7% [at 16 µM]
13,CC1CCCC(C)N1CCCNC(=O)c1nn(C)c2c1CSc1ccccc1-2 (stereo not given),49.2%
14,CCOc1ccc(NC2c3ccccc3C(=O)N2Cc2ccco2)cc1 (stereo not given),4.3%
15,Cn1c(=O)oc2cc(S(=O)(=O)NCc3ccncc3)ccc21,-2.17%
16,O=C(C[C@@H]1C[C@H]2c3cc(NC(=O)C4CCOCC4)ccc3O[C@H]2[C@H](CO)O1)NCc1ccccc1F,23.4%
17,Cc1noc(C)c1NC(=O)N(C)C[C@H]1OCCCC[C@H](C)Oc2ccc(NC(=O)c3ccccc3)cc2C(=O)N([C@H](C)CO)C[C@@H]1C,24.3%
18,CC(C)NC(=O)Nc1ccc2c(c1)C(=O)N([C@@H](C)CO)C[C@H](C)[C@H](CN(C)C(=O)Nc1ccc(F)cc1)O2,-14.9%
19,COc1ccc(S(=O)(=O)n2ccc(-c3ccc(OCCN(C)c4ccccn4)cc3)n2)cc1,-11.7%
20,COc1ccccc1OCC(=O)c1[nH]c(C)c(C(C)=O)c1C,-2.71%
